# PubChem BioAssay
# For some of these results: Potency and affinity values are given separately. Activity calls are given as the source filed them. Unless noted, the rule behind the calls is not given here.
# What was measured:
# [1] = growth inhibition, single agent and combos, cell-based, chromothripsis tumors, cisplatin or BGB combos (AID 1671450; in the data active = inhibition above about 80%;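 note: cells exposed to compound for four days; 0% = vehicle DMSO and 100% = cell killing by high DMSO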); conditions: HDN33 neuroblastoma cells, stronger effect = higher value
# [2] = growth inhibition, single agents and combos, LFS_MB_1R, cell-based, cisplatin or BGB combos, synergistic combos for chromothripsis tumors (AID 1671452; in the data active = inhibition above about 80%;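 note: cells exposed for 96 hours before readout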); conditions: LFS_MB_1R medulloblastoma cells, stronger effect = higher value
# [3] = growth inhibition, single agents and combos, HTB85, cell-based, BGB or cisplatin IC20 combos, synergistic combos for chromothripsis tumors (AID 1671453; in the data active = inhibition above about 80%;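 note: cells exposed for 96 hours before readout; 0% = vehicle DMSO and 100% = high DMSO killing control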); conditions: HTB85 osteosarcoma cells, drug combinations, stronger effect = higher value
# [4] = growth inhibition, single agents and combos, CRL2098, cell-based, BGB or cisplatin IC20 combos, synergistic combos for chromothripsis tumors (AID 1671454; in the data active = inhibition above about 80%;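 note: cells exposed for 96 h before readout; 0% = vehicle DMSO and 100% = killing by high DMSO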); conditions: CRL2098 osteosarcoma cells, drug combinations, stronger effect = higher value
# [5] = growth inhibition, single agents and combos, HD-MB03, cell-based, BGB or cisplatin IC20 combos, synergistic combos for chromothripsis tumors (AID 1671455; in the data active = inhibition above about 83%;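 note: 0% = vehicle DMSO and 100% = high DMSO as cytotoxic control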); conditions: HD-MB03 medulloblastoma cells, stronger effect = higher value
# [6] = growth inhibition, single agents and combos, UWB1.289, cell-based, BGB or cisplatin combos, synergistic combos for chromothripsis tumors (AID 1671456; in the data active = inhibition above about 80%;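 note: cells exposed to compound for four days; 0% = vehicle DMSO and 100% = killing by high DMSO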); conditions: UWB1.289 ovarian carcinoma cells, stronger effect = higher value
# [7] = growth inhibition, MDA-MB-436, cell-based, BGB or cisplatin combos, synergistic combos for chromothripsis tumors (AID 1671458); conditions: MDA-MB-436 breast carcinoma growth inhibition, drug combinations, stronger effect = higher value;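 note: cells exposed for 96 hours; 0% = vehicle DMSO and 100% = killing by high DMSO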
# [8] = BT084 cell growth, single and combined drugs, ICGC_MB145, cisplatin and BGB IC40 combos (AID 1671461; in the data active = inhibition above about 80%;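 note: cells exposed to drugs for 96 hours; 0% = vehicle DMSO and 100% = high DMSO full killing control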); conditions: BT084 medulloblastoma cells, drug combinations, stronger effect = higher value
# [9] = RCMB18 cell growth, single agent and combined, cisplatin and BGB IC40 combos (AID 1671462; in the data active = inhibition above about 80%;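 note: cells exposed to compound for four days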); conditions: RCMB18 medulloblastoma cells, stronger effect = higher value
# [10] = CRL1545 cell growth, single agent and combined, cisplatin and BGB IC20 combos (AID 1671464; in the data active = inhibition above about 80%;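 note: cells exposed to compound for 96 hours before readout; 0% = vehicle DMSO and 100% = high DMSO killing control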); conditions: CRL1545 osteosarcoma cells, stronger effect = higher value
# [11] = chitosan synthesis blockers in C. neoformans – flow cytometry, Cibacron Brilliant Red staining (AID 1347148); conditions: Cryptococcus neoformans chitosan, stronger effect = lower value; at 10 µM unless noted;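 note: compound exposure lasted three days at 37 degrees C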
# [12] = GFP-Q80 aggregate reduction, neuronal-like cells, cell-based, NGF-treated PC12, GFPQ80 (AID 1614); conditions: PC12 NGF-treated GFP-polyQ80 inclusion reduction;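 note: lower means fewer inclusions and 0 means no inclusions at all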
# [13] = antimalarial activity against Dd2 strain (AID 2302;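 active = growth inhibition above 50% at the single 2 µM test dose, taken to imply half-maximal potency below 2 µM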;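 note: 0% = DMSO untreated growth and 100% = chloroquine plus artemisinin killed control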); conditions: P. falciparum Dd2 in RBCs, LDH growth readout, 72 h; at 2 µM; stronger effect = higher value
# [14] = human hepatoma cell viability loss – ATP luminescence, cytotoxicity control for P. falciparum antimalarial project, primary screen (AID 2303;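 active = inhibition above 50%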;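 note: 0% = DMSO wells and 100% = digitonin-killed cells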); conditions: HepG2 viability, 24-48 h, at 10 µM, stronger effect = higher value
# [15] = biological target: L-lactate dehydrogenase (Plasmodium falciparum (isolate CDC / Honduras)) (UniProt Q27743); test: PfLDH activity inhibition – cell lysate, 3D7 strain, counter-screen for P. falciparum growth inhibition project (AID 2304);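 note: 0% = vehicle and 100% = reference inhibitor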; conditions: P. falciparum 3D7 crude extract, LDH APAD/NBT absorbance; at 2 µM; stronger effect = higher value
# [16] = inhibition of 3D7 malaria parasite growth – strain 3D7 (AID 2306);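 note: 0% = DMSO wells and 100% = chloroquine plus artemisinin control wells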; conditions: P. falciparum 3D7 erythrocytic growth, LDH absorbance, 72 h; at 2 µM; stronger effect = higher value
# [17] = biological target: Calcium-dependent protein kinase 1 (Plasmodium falciparum (isolate 3D7)) (UniProt P62344); test: PfCDPK1 kinase inhibitors, biochemical, TCAMS library (AID 1159585; cut-off not given, nearly all actives have IC50 up to about 0.98 µM;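 note: inhibitors leave more ATP so luminescence rises with inhibition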); conditions: recombinant PfCDPK1, Kinase-Glo ATP depletion luminescence
# [18] = biological target: Plasmodium falciparum protein kinase 6 (PK6, PF3D7_1337100) (UniProt Q8IDW1); test: PfPK6 kinase inhibitors, biochemical, TCAMS library (AID 1159586); conditions: recombinant PfPK6, Kinase-Glo ATP depletion luminescence
# [19] = biological target: Protein kinase 7 (PK7), Plasmodium falciparum 3D7 (PF3D7_0213400) (UniProt Q7YTF7); test: inhibition of Plasmodium PK7 catalytic activity – biochemical, TCAMS antimalarial set, Kinase-Glo luminescence (AID 1159587); conditions: recombinant PfPK7, Kinase-Glo ATP depletion luminescence
# [20] = biological target: Calcium-dependent protein kinase 4 (Plasmodium falciparum (isolate 3D7)) (UniProt Q8IBS5); test: PfCDPK4 kinase inhibitors, biochemical, TCAMS library (AID 1159588; cut-off not given, nearly all actives have IC50 up to about 0.91 µM); conditions: recombinant PfCDPK4, Kinase-Glo ATP depletion luminescence
# [21] = measured here: with BGB IC20 combination, at 0.5 µM
# [22] = measured here: with cisplatin IC20 combination, at 0.5 µM
# [23] = measured here: combination with cisplatin, at 0.5 µM
# Chain of Protein kinase 7 (PK7), Plasmodium falciparum 3D7 (PF3D7_0213400) (Q7YTF7 1-343): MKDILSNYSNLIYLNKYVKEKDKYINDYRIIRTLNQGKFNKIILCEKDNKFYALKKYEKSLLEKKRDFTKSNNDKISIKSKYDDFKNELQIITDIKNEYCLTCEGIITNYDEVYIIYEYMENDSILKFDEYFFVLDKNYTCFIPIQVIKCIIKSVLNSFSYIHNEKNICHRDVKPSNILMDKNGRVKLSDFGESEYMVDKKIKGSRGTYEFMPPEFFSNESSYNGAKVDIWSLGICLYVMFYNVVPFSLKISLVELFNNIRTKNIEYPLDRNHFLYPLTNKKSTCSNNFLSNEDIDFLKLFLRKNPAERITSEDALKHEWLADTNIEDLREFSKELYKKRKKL
# Chain of Calcium-dependent protein kinase 1 (Plasmodium falciparum (isolate 3D7)) (P62344 whole entry, looked up): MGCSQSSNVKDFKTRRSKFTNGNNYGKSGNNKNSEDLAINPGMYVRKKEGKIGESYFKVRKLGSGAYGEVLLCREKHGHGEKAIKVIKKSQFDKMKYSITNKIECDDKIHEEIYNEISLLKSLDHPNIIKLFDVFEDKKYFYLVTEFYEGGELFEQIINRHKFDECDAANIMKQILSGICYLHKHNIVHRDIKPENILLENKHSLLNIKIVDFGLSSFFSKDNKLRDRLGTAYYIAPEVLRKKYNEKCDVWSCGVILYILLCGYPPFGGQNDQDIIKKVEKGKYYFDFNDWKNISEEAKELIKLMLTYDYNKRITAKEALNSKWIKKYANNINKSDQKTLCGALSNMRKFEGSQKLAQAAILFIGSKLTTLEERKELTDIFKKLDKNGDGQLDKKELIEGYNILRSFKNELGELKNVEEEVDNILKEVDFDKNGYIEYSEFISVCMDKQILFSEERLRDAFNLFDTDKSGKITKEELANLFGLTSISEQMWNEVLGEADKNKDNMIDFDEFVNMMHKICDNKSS
# Chain of L-lactate dehydrogenase (Plasmodium falciparum (isolate CDC / Honduras)) (Q27743 whole entry, looked up): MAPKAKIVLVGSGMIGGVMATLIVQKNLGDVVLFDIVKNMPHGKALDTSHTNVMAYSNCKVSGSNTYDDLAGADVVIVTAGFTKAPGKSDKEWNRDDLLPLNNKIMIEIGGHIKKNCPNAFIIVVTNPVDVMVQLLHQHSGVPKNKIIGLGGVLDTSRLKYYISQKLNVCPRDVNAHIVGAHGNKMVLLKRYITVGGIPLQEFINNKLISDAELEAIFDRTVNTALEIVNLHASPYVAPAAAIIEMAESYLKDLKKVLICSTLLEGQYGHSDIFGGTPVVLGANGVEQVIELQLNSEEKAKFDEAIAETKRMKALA
# Chain of Plasmodium falciparum protein kinase 6 (PK6, PF3D7_1337100) (Q8IDW1 1-305): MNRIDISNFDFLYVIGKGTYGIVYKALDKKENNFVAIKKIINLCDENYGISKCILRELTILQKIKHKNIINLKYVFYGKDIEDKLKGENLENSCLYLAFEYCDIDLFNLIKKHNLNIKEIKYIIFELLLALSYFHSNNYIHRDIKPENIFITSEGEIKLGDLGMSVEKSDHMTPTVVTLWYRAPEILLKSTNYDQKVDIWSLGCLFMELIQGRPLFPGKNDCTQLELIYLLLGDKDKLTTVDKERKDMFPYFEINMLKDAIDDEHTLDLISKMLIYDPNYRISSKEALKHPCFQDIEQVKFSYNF
# Chain of Calcium-dependent protein kinase 4 (Plasmodium falciparum (isolate 3D7)) (Q8IBS5 whole entry, looked up): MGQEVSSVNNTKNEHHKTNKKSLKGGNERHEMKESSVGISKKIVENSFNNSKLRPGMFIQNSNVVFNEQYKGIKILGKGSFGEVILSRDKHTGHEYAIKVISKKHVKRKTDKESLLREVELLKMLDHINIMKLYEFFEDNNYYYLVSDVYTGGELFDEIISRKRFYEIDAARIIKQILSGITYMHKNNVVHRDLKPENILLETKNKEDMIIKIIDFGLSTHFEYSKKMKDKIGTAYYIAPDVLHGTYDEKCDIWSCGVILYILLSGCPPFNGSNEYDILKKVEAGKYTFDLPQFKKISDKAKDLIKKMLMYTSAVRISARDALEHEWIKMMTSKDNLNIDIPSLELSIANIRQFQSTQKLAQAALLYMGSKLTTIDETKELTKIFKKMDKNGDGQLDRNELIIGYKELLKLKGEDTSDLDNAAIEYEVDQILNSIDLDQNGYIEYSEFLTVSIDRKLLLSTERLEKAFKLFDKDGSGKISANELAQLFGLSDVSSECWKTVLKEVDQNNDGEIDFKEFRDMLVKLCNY
smiles,measurement,setting,value
Cn1c(CCCC(=O)O)nc2cc(N(CCCl)CCCl)ccc21,inhibition,"[1]; BGB combo, at 5 µM",-27.8%
same,inhibition,[1]; at 0.5 µM,-43.6% (inactive)
same,inhibition,"[1]; cisplatin combo, at 5 µM",-18.8%
same,inhibition,[1]; [21],-46.1%
same,inhibition,[1]; [22],-39.8%
same,inhibition,"[1]; single agent, at 5 µM",-57.4%
same,inhibition,[2]; at 0.5 µM,-36.7% (inactive)
same,inhibition,"[2]; measured here: combination with BGB IC40, at 0.05 µM",-23.8%
same,inhibition,[2]; [23],-14.3%
same,inhibition,"[2]; measured here: combination with cisplatin, at 5 µM",-23.5%
same,inhibition,[3]; at 0.5 µM,-34.4% (inactive)
same,inhibition,"[3]; measured here: with BGB IC20, at 0.5 µM",-54.6%
same,inhibition,"[3]; measured here: with BGB IC20, at 5 µM",-12.9%
same,inhibition,"[3]; measured here: with cisplatin IC20, at 0.5 µM",-48.5%
same,inhibition,"[3]; measured here: with cisplatin IC20, at 5 µM",-38%
same,inhibition,"[3]; single agent, at 5 µM",-20%
same,inhibition,[4]; at 0.5 µM,-98.8% (inactive)
same,inhibition,"[4]; measured here: combination with BGB at IC20, at 0.5 µM",-103%
same,inhibition,"[4]; measured here: combination with cisplatin at IC20, at 0.5 µM",-129%
same,inhibition,[5]; at 0.5 µM,-13.4% (inactive)
same,inhibition,"[5]; measured here: combo with BGB at IC20, at 0.5 µM",-11.1%
same,inhibition,"[5]; measured here: combo with cisplatin at IC20, at 0.5 µM",-20.4%
same,inhibition,[6]; at 0.5 µM,-2.34% (inactive)
same,inhibition,"[6]; measured here: inhibition with BGB combination, at 0.05 µM",-13.2%
same,inhibition,"[6]; measured here: inhibition with cisplatin combination, at 0.05 µM",-10.4%
same,inhibition,[7]; at 0.5 µM,-25.9% (inactive)
same,inhibition,"[7]; measured here: BGB combination, at 0.5 µM",-33%
same,inhibition,"[7]; measured here: BGB combination, at 5 µM",-23.4%
same,inhibition,"[7]; measured here: cisplatin combination, at 0.5 µM",-31%
same,inhibition,"[7]; measured here: cisplatin combination, at 5 µM",-8.45%
same,inhibition,[8]; at 0.5 µM,-12.4% (inactive)
same,inhibition,"[8]; cisplatin combination, at 0.5 µM",-15.3%
same,inhibition,"[8]; cisplatin combination, at 5 µM",-29.8%
same,inhibition,"[8]; measured here: BGB IC40 combination 0.05 uM, at 0.05 µM",-6.48%
same,inhibition,"[8]; single agent, at 5 µM",-11.8%
same,inhibition,[9]; at 0.5 µM,-2.17% (inactive)
same,inhibition,"[9]; cisplatin combo, at 5 µM",-2.69%
same,inhibition,"[9]; measured here: BGB IC40 combination, at 0.05 µM",14.5%
same,inhibition,[9]; [23],15.5%
same,inhibition,"[9]; single agent, at 5 µM",-39.8%
same,inhibition,[10]; at 0.5 µM,-50.3% (inactive)
same,inhibition,[10]; [21],-68.1%
same,inhibition,[10]; [22],-41.4%
same,inhibition,"[10]; single agent, at 0.05 µM",2.56%
same,inhibition,"[10]; single agent, at 5 µM",-15.4%
CCCCC/C=C\C/C=C\C/C=C\C/C=C\CCCC(=O)NCC(=O)O,fold fluorescence,[11],3.73 (inactive)
O=c1ccc2cc(O[C@@H]3O[C@H](CO)[C@@H](O)[C@H](O)[C@H]3O)c(O)cc2o1,inclusion score,[12],2
C=C[C@H]1CN2CC[C@H]1C[C@@H]2[C@@H](O)c1ccnc2ccccc12,growth inhibition,[13],2% (inactive)
same,inhibition,[14],-7% (inactive)
same,inhibition,[15],3% (inactive)
same,growth inhibition,[16],101% (active)
same,outcome,[17],inactive
same,outcome,[18],inactive
same,outcome,[19],inactive
same,outcome,[20],inactive
O=c1c2ccccc2[se]n1-c1ccccc1,fold fluorescence,[11],9.59 [at 182.4 µM] (inactive)
COc1ccc(C[C@H]2NC[C@H](O)[C@H]2OC(C)=O)cc1,growth inhibition,[13],98% (active)
same,inhibition,[14],39% (inactive)
same,inhibition,[15],6% (inactive)
same,growth inhibition,[16],100% (active)
same,outcome,[17],inactive
same,outcome,[18],inactive
same,outcome,[19],inactive
same,outcome,[20],inactive
same,fold fluorescence,[11],11.2 [at 188.5 µM] (inactive)
C=C[C@H]1CN2CC[C@H]1C[C@H]2[C@H](O)c1ccnc2ccccc12,inclusion score,[12],2
same,growth inhibition,[13],3% (inactive)
same,inhibition,[14],9% (inactive)
same,inhibition,[15],2% (inactive)
same,growth inhibition,[16],100% (active)
same,outcome,[17],inactive
same,outcome,[18],inactive
same,outcome,[19],inactive
same,outcome,[20],inactive
CC[C@@H](CO)NC(=O)[C@@H]1C=C2c3cccc4[nH]cc(c34)C[C@H]2N(C)C1,inclusion score,[12],2
CC[C@H]1CN2CC[C@H]1C[C@@H]2[C@@H](O)c1ccnc2ccc(OC)cc12,growth inhibition,[13],95% (active)
same,inhibition,[14],-3% (inactive)
same,inhibition,[15],1% (inactive)
same,growth inhibition,[16],100% (active)
same,outcome,[17],inactive
same,outcome,[18],inactive
same,outcome,[19],inactive
same,outcome,[20],inactive
FC(F)(F)c1cccc(N2CCNCC2)c1,inclusion score,[12],2
CC[C@@]1(O)C(=O)OCc2c1cc1n(c2=O)Cc2cc3ccccc3nc2-1,fold fluorescence,[11],6.75 [at 143.5 µM] (inactive)
